From PubChem BioAssay (Tox21)
Inconclusive results are not listed. Activity calls are given as the source filed them. Unless noted, the call rests on the fitted dose curve; in most records, active means well fitted curve in the direction sought with a large enough effect in the repeat runs; inconclusive means weak or mixed curves; inactive means no such curve, though single readings can be large; an effect the other way counts as inactive or inconclusive.

What was measured:
[1] = qHTS RealTime-Glo MT Cell Viability Assay in HEK293 cells - 0 hour (AID 1224880); further: top concentration of the series differs between compounds; nearly all actives have a fitted effect of over 45% in size
Procedure, shortened: (§1)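 Measured as luminescence from the same continuously cultured HEK293 wells at successive time points (0, 8, 16, 24, 32, 40 h) after compound addition. Reagent present from seeding; dosing at 5 h; incubation 37 C.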

[2] = A CellTox Green Cytotoxicity Assay to monitor cytotoxicity in HEK293 cells - 32 hour (AID 1224881); further: nearly all actives have a fitted effect of over 40% in size
Procedure, shortened: (§2)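 Homogeneous no-lysis format: HEK293 cell suspension mixed with CellTox Green reagent, seeded, incubated 5 h at 37 C/5% CO2, then dosed by pintool with compound in DMSO.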

[3] = A CellTox Green Cytotoxicity Assay to monitor cytotoxicity in HepG2 cells - 0 hour (AID 1224882); further: nearly all actives have a fitted effect of over 35% in size
Procedure, shortened: (§3)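 Fluorescent DNA-binding dye, 600 HepG2 cells/well, 5 h preincubation then compound in DMSO; same plates read at 0–40 h, 37 C.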

[4] = A CellTox Green Cytotoxicity Assay to monitor cytotoxicity in HEK293 cells - 8 hour (AID 1224884); further: nearly all actives have a fitted effect of over 35% in size
Procedure, shortened: as §2

[5] = qHTS RealTime-Glo MT Cell Viability Assay in HEK293 cells - 24 hour (AID 1224886); further: nearly all actives have a fitted effect of over 50% in size; further: potency means the concentration at half of the fitted maximal effect
Procedure, shortened: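 Homogeneous bioluminescent viability format in HEK293 cells (600 cells/well). Following 5 h at 37 C/5% CO2, 23 nL compound was pintooled; the signal was measured repeatedly during 40 h incubation.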

[6] = qHTS RealTime-Glo MT Cell Viability Assay in HEK293 cells - 8 hour (AID 1224887); further: nearly all actives have a fitted effect of over 50% in size; further: potency means the concentration at half of the fitted maximal effect
Procedure, shortened: as §1

[7] = A CellTox Green Cytotoxicity Assay to monitor cytotoxicity in HEK293 cells - 16 hour (AID 1224888); further: nearly all actives have a fitted effect of over 35% in size
Procedure, shortened: as §2

[8] = qHTS RealTime-Glo MT Cell Viability Assay in HepG2 cells - 0 hour (AID 1224889); further: nearly all actives have a fitted effect of over 50% in size
Procedure, shortened: (§4)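 Cell number in HepG2 cultures estimated from NanoLuc luminescence generated by metabolic reduction of a prosubstrate by living cells. The homogeneous, nonlytic format allowed repeated reads at 0, 8, 16, 24, 32 and 40 h of compound exposure.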

[9] = A CellTox Green Cytotoxicity Assay to monitor cytotoxicity in HepG2 cells - 8 hour (AID 1224890); further: nearly all actives have a fitted effect of over 45% in size
Procedure, shortened: as §3

[10] = qHTS assay to identify small molecule antagonists of the estrogen receptor alpha (ER-alpha) signaling pathway using the BG1 cell line in the presence of 0.1 nM 17-beta-estradiol - cell viability counter screen (AID 1259241); further: nearly all actives have a fitted effect of over 40% in size
Procedure, shortened: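 Cytotoxicity counter-screen: live-cell protease activity measured by fluorescence (30 min reagent step) in the same wells. Cells were VM7Luc4E2 with endogenous ER-alpha and ERE-driven luciferase, treated 22 hr at 37C alongside 0.1 nM 17beta-estradiol final.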

[11] = qHTS assay to identify small molecule antagonists of the androgen receptor (AR) signaling pathway using the MDA cell line in the presence of 0.5 nM R1881 - cell viability counter screen (AID 1259242); further: nearly all actives have a fitted effect of over 45% in size
Procedure, shortened: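 Human breast carcinoma MDA-kb2 cells, cultured without CO2, receive compounds alongside 0.5 nM (final) R1881 agonist. After 16 hr at 37C, viability is taken as live-cell protease signal.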

[12] = molecular target: Estrogen receptor (Homo sapiens) (UniProt P03372); assay: qHTS assay to identify small molecule antagonists of the estrogen receptor alpha (ER-alpha) signaling pathway using the BG1 cell line in the presence of 0.1 nM 17-beta-estradiol (AID 1259244); further: nearly all actives have a fitted effect of over 50% in size
Sequence of Estrogen receptor (Homo sapiens) (P03372 whole entry, looked up): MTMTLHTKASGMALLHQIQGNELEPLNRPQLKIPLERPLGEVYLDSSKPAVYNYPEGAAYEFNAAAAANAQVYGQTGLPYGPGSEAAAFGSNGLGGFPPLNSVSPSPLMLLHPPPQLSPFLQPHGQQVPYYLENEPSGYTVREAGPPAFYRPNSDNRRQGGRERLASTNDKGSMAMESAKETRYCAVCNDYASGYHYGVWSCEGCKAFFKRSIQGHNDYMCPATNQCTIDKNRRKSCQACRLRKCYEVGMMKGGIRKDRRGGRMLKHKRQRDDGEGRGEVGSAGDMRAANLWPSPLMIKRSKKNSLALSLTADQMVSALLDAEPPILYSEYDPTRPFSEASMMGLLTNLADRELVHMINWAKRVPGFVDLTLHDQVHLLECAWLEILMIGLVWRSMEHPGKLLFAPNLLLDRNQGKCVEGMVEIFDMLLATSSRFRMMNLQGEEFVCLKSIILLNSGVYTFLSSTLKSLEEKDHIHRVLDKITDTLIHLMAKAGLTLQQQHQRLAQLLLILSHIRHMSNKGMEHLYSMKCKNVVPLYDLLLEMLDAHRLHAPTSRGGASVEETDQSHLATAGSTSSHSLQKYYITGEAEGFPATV
Procedure, shortened: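 Seeding of stripped-serum-adapted VM7Luc4E2 cells, 24 h attachment, compound transfer, then 0.1 nM final 17beta-estradiol; after 22 h incubation, ONE-Glo reagent and luminescence reading.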

[13] = qHTS assay to identify small molecule HDAC inhibitors - cell viability counter screen (AID 1259365)
Procedure, shortened: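 CellTiter-Glo luminescence (30 min, room temperature) reported viability after a 2 h compound exposure at 37 C. Cells: wild-type HCT-116, 1,500 per well, seeded the night before.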

[14] = qHTS assay to identify small molecule agonists of the sonic hedgehog signaling (Shh) pathway - cell viability counter screen (AID 1259366); further: nearly all actives have a fitted effect of over 50% in size
Procedure, shortened: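 Cytotoxicity counter screen: CellTiter-Fluor reagent added after 23 h compound exposure, then 1 h at 37C and fluorescence read. Cells were 3T3 Gli1-Luc, seeded 2,000 per well and dosed 4 h post-plating.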

[15] = qHTS assay to identify small molecule antagonists of the sonic hedgehog signaling (Shh) pathway - cell viability counter screen (AID 1259367); further: nearly all actives have a fitted effect of over 55% in size
Procedure, shortened: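 Cytotoxicity was assessed in parallel with Shh reporter activity by measuring live-cell protease fluorescence (CellTiter-Fluor) in NIH/3T3 cells stably carrying Gli1-Luc, treated with compound under conditioned medium stimulation for 23 hr plus 1 hr reagent incubation.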

[16] = A CellTox Green Cytotoxicity Assay to monitor cytotoxicity in HepG2 cells - 32 hour (AID 1224883); further: nearly all actives have a fitted effect of over 50% in size
Procedure, shortened: as §3

[17] = qHTS RealTime-Glo MT Cell Viability Assay in HepG2 cells - 16 hour (AID 1224885); further: nearly all actives have a fitted effect of over 50% in size
Procedure, shortened: as §4

[18] = qHTS assay to identify small molecule HDAC inhibitors (AID 1259364);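 further: wild-type HCT-116 cells with endogenous class I/II HDAC activity; top concentration of the series differs between compounds; nearly all actives have a fitted effect of over 45% in size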
Procedure, shortened: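 After a 2 hr compound incubation (37C, 5% CO2), HCT-116 cells seeded at 1,500/well the day before received HDAC-Glo reagent; signal read as luminescence after 30 min at room temperature.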

[19] = qHTS assay to identify small molecule phospholipidosis (PLD) inducers (AID 1259344; active means well fitted curve in the direction sought with a large enough effect; an effect the other way counts as inactive or inconclusive)
Procedure, shortened: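 Cells (HepG2, 900 per well) attach for 4 h, receive LipidTOX Red and compound together, incubate 24 h at 37 C, are fixed 30 min with paraformaldehyde/Hoechst, then imaged at one site per well.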

Measured: Potency

COC(=O)CCCCCCCCC(=O)OC
not listed: [16] | [17] | [18] | [19]
inactive: all other assays above

CC(C)CCOC(=O)CC(C)C
not listed: [2] | [4] | [7] | [14] | [19]
inactive: all other assays above

COc1cc(O)cc(O)c1
not listed: [1] | [6] | [13] | [14] | [18]
inactive: all other assays above

Cn1cnc2c(=O)[nH]c(N)nc21
not listed: [1] | [12] | [17] | [19]
inactive: all other assays above

O=C(O)c1ccccc1S
not listed: [2] | [4] | [6] | [14] | [17]
inactive: all other assays above

CCn1c(=O)c2c(nc(/C=C/c3ccc(OC)c(OC)c3)n2C)n(CC)c1=O
active: [5] 1690 nM | [6] 1510 nM
not listed: [8] | [12] | [16] | [19]
inactive: all other assays above
